Target: E3 ubiquitin-protein ligase XIAP (Homo sapiens) (UniProt P98170)
Assay: XIAP binders, primary screen, biophysical, small-molecule microarray, fluorescence 635 nm (AID 1181);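 note: score merges 667 nm emission and signal to noise over triplicate slides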
Details: small-molecule microarray binding, higher = more signal

Sequence of E3 ubiquitin-protein ligase XIAP (Homo sapiens) (P98170 whole entry, looked up): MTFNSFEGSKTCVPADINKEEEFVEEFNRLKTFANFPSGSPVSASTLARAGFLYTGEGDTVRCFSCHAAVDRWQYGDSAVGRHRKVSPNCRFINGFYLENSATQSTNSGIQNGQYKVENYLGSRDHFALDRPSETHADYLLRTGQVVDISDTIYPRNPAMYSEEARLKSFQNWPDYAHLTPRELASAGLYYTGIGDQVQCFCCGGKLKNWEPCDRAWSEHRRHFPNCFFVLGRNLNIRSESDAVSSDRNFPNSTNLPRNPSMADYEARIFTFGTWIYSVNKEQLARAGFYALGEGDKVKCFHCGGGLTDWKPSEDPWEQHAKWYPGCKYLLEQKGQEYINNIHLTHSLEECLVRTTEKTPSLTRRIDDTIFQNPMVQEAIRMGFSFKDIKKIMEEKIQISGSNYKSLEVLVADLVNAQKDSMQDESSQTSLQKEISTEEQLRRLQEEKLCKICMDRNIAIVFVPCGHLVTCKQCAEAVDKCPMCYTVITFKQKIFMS

Row | Compound | composite z-score
1 | [N-]=[N+]=Nc1ccccc1[C@H]1OC(c2ccc(OCCCO)cc2)=N[C@@]1(Cc1ccccc1)C(=O)N1CCOCC1 | -0.0917
2 | CN1C(=O)C2C=CC(C(O)c3ccccc3)N(N3CCCCC3)C2C1=O (stereo unspecified) | 0.263
3 | C=CCC(OC(C)=O)[C@@H]1[C@@H](N(Cc2ccc(-c3ccccc3)cc2)C(=O)Cc2ccc(F)cc2)c2cc(OCCCO)ccc2N1C(=O)c1ccc2ccccc2c1 (stereo partly specified) | -0.146
4 | COc1cc(CO)cc(I)c1O[C@H]1C=C(C(=O)NCCO)C[C@@H](N(C(=O)c2cc3ccccc3oc2=O)C2CCCCCC2)[C@@H]1O | -0.154
5 | CCCNC(=O)[C@@]1(Sc2ccc(C)cc2)CC(=O)N(Cc2ccccc2C(F)(F)F)[C@@H]1c1ccc(CO)cc1I | -0.181
6 | NC(=O)[C@@H]1[C@H]2C(=O)O[C@H](c3ccccc3)[C@H](c3ccccc3)N2[C@H](c2ccc(OCCO)cc2)[C@@]12C(=O)Nc1ccc(C#CC3=CCCCC3)cc12 | 0.543
7 | COCCCNC(=O)[C@@]1(Cc2ccccc2)N=C(c2ccc(OCCCO)cc2)O[C@H]1c1ccccc1CN=[N+]=[N-] | 0.0607
8 | Cc1ccc(C2C3C(=O)CC4C(=O)N(c5ccccc5)C(=O)C4C3CN2S(=O)(=O)c2ccc(C)cc2)cc1 (stereo unspecified) | -0.173
9 | O=C(NC1CC1)[C@@H]1c2ccccc2C(=O)N(Cc2cc(F)cc(C(F)(F)F)c2)[C@H]1c1ccc(CO)cc1 | -0.0527
10 | COc1cc2c(cc1O)C(c1cccs1)N(Cc1cccc(OC(F)(F)F)c1)CC2 (stereo unspecified) | 0.171
11 | CCOC(=O)C1=CC[C@@H](c2ccccc2)N(S(=O)(=O)c2ccc(C)cc2)[C@H]1c1ccc(CC)cc1 | -0.11

Reference: PubChem BioAssay
